Pol iota inh = inhibitors of human DNA polymerase iota | Q9UNA4 | Pol iota fluorescent replication assay, 10 min | Potency, µM (doses to about 115 µM), for the others: at the highest dose activity, negative = inhibition, most hits filed as inhibitors | hit rate 1% among 390,000 | AID 588590; further: potency means the concentration at half of the fitted maximal effect
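Fluorescent replication assay read twice, at 0 min and 10 min after adding 50 nM (final) substrate. Enzyme (10 nM) and compounds were first incubated 15 min at room temperature; enzyme-free buffer wells were negative controls.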
PI5P4K alpha inh = inhibitors of human PI5P4K alpha; P48426; PI5P4Kalpha enzyme, ADP-Glo luminescence, 60 min; active compounds read low; hit rate 1.2% among 330,000; AID 652105; max response, %; active means max response of -50% or lower; inconclusive means between -30% and -50%; inactive means -30% or higher; further: value at the top dose of about 77 µM; on the % scale 0 is the no-effect control and ±100 the full control effect
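Reactions run in 0.038 M HEPES pH 7.4, 0.28 mM EGTA, 0.1% CHAPS and 5% DMSO, with PI5P4Kalpha, substrate, compound and 5 microM ATP final, one hour at room temperature. Readout is ADP-Glo luminescence.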
WRN inhibitor = blocks human WRN helicase | hit rate 0.46% among 360,000 | Potency, µM (titrated, usually from 114 µM), for the others: top-dose activity change, negative = inhibition, most hits filed as inhibitors | WRN helicase unwinding, fluorescent forked duplex, kinetic; further: potency means the concentration at half of the fitted maximal effect; on the % scale 0 is the no-effect control and ±100 the full control effect; nearly all actives have a fitted effect of over 55% in size
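Screening of the MLSMR collection measured strand separation of a quenched forked DNA duplex (100 nM) by 20 nM WRN with 2 mM ATP, all final. Compounds were preincubated with enzyme 15 min at room temperature.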
POLH inh = inhibitors of human DNA polymerase eta; hit rate 1.2% among 390,000; Q9Y253; Potency, µM (titrated, usually from 114 µM), for inactives: at the top dose activity change, negative = inhibition, hits mostly inhibitors; recombinant Pol eta, fluorescent DNA replication assay; further: potency means the concentration at half of the fitted maximal effect; on the % scale 0 is the no-effect control and ±100 the full control effect
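Fluorescent replication assay: 50 nM final substrate added after a 15 min room-temperature compound preincubation with 10 nM enzyme. Signal taken at 0 min and again at 10 min.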
Pol beta inh = inhibitors of human DNA polymerase beta; P06746; AID 485314; Potency, µM (titrated, usually from 114 µM), for inactives: at the highest dose activity change, negative = inhibition, hits mostly inhibitors; hit rate 1.3% among 340,000; Pol beta primer extension/strand displacement, fluorescence kinetic; further: potency means the concentration at half of the fitted maximal effect; on the % scale 0 is the no-effect control and ±100 the full control effect
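Values derive from four-parameter Hill fits of normalized kinetic data: reads at 0 and 10 min following addition of 50 nM substrate to 10 nM Pol beta preincubated 15 min with compound.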
Pol kappa inh = inhibitors of human DNA polymerase kappa | Q9UBT6 | purified Pol kappa, fluorescent DNA synthesis assay, 10 min | Potency, µM (doses to about 107 µM), without a hit: at the top dose activity, negative = inhibition, most hits filed as inhibitors | hit rate 0.53% among 400,000 | AID 588579; further: potency means the concentration at half of the fitted maximal effect; on the % scale 0 is the no-effect control and ±100 the full control effect
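Readout: fluorescence, taken kinetically at 0 and 10 min. Conditions: 10 nM Pol kappa, 15 min RT compound preincubation, 50 nM substrate final. Controls: enzyme-free buffer wells.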
An asterisk follows results filed as active; ? = inconclusive; nt = no result given; ! = not confirmed by another sample; [ ] = remark or other dose. Sampled rows, rich in hits. Any-hit rate of the full collection: about 2.8%. Unless noted, the call rests on the fitted dose curve; in most records, active means well fitted curve in the direction sought with a large enough effect; inconclusive means small, poorly fitted or top-dose-only effect, or another doubt; inactive means no such curve, though single readings can be large; an effect the other way counts as inactive or inconclusive.

SMILES	Pol iota inh	PI5P4K alpha inh	WRN inhibitor	POLH inh	Pol beta inh	Pol kappa inh
COc1ccc(/C=C2/C(=O)NC(=O)N(c3ccc(C)c(C)c3)C2=O)cc1CN1C(=O)c2ccccc2C1=O	141.5%	-66.4*	39.8µM*	-8.0%	-14.3%	-12.0%
O=C1NC(=O)N(c2cccc(F)c2)C(=O)/C1=C/c1ccc(N2CCOCC2)cc1	?	-61.2*	-7.5%	4.2%	?	-19.7%
CC(C)(C)N1C(=O)NC(=O)/C(=C\c2ccc3c(c2)CCN3CCCCl)C1=O	?	?	-26.5%[57.1 µM]	?	?	-32.8%
Cc1cc(OC(=O)N(C)C)nn1C(=O)N(C)C	nt	nt	nt	nt	nt	-11.1%[12 µM]
CCOP(=S)(OCC)Oc1cc(C)nc(N(CC)CC)n1	nt	nt	nt	nt	nt	12.4%[60.1 µM]
CCOC(=O)c1cc(C)sc1/N=C/C1C(=O)NC(=S)NC1=O	?	?	50.1µM*	11.9%	-18.0%	-25.7%
COc1cc(/C=C2/C(=O)NC(=O)N(c3ccccc3)C2=O)ccc1O	17.3%	-58.9*	?	9.8%	1.8%	3.1%
Cc1nn(Cc2ccccc2)c(C)c1C=C1C(=O)NC(=S)NC1=O	-1.6%	-57.3*	?	-1.2%	28.1%	-26.5%
O=c1cc(C2CCNCC2)[nH][nH]1	0.891µM*	-4.3	4.8%	14.2%	3.1%	0.1%
CCOc1ccccc1N1C(=O)NC(=O)/C(=C/c2ccc3c4c(cccc24)CC3)C1=O	-8.1%	-64.2*	50.1µM*	?	39.1%	-5.2%
CCCCCCCC/C=C\CCCCCCCC(=O)OC[C@@H](COP(O)(O)=S)OC	nt	nt	nt	nt	nt	16.8µM*
CCC(C)N1C(=O)/C(=C\c2cc3c4c(c2)CCCN4CCC3)C(=O)NC1=S (stereo not given)	?	?	?	?	44.7µM*	-34.2%
CCOC(=O)c1ccc(NC(=O)c2c(O)[nH]c(=O)[nH]c2=O)cc1	0.1%	-1.9	-2.7%	?	20µM*	0.8%
NC(=O)CF	nt	nt	nt	nt	nt	19.0%[60.1 µM]
CCOC(=O)c1c(/N=C/C2C(=O)NC(=S)NC2=O)sc(C)c1C	nt	nt	nt	nt	17.0%	nt
O=c1[nH]c(=O)n(-c2ccccc2)c(O)c1/C=C/C=Nc1ccccc1	?	-14.5	-17.7%	?	?	-8.5%
CN1CCC(N(C)c2nc(-c3ccc([N+](=O)[O-])cc3)nc3ccccc23)CC1	?	1.4	-24.1%[57.1 µM]	-23.0%	11.2µM*	-27.7%
Cc1c2ccncc2c(C)c2c1[nH]c1ccccc12	14.1µM*!	-6.2	-13.2%	?	3.98µM*	?
C=CCN1C(=O)NC(=O)/C(=C/c2ccc(N(C)C)c(Br)c2)C1=O	14.5%	-59.2*	-6.6%	-10.3%	-13.8%	1.9%
O=C1NC(=S)N(c2ccc(Br)cc2)C(=O)/C1=C/N1CCN(C(=O)c2ccco2)CC1	?	?	-29.9%	-10.0%	-1.8%	?
OC[C@@H]1[C@@H](O)[C@H](O)[C@H]2[C@@H](O)CCN21	nt	nt	nt	nt	nt	3.6%[60.1 µM]
Cn1c(C(=O)NCCOc2ccccc2Cl)cc(=O)n(C)c1=O	68.4%	-3.4	4.4%	-19.6%	-16.6%	6.7%
COc1ccc(C=C2C(=O)NC(=S)NC2=O)cc1	-2.7%	-64.4*	50.1µM*	-4.2%	nt	-9.8%
C=CCN(CC(=O)c1sc(C(=O)OCC)nc1C)c1cccc(Br)c1	75.7%	0.7	-0.5%	-8.7%	nt	-27.1%
CC(=O)O[C@H]1CC[C@H]2[C@@H]3CCC4=CC(=O)CCC4=C3C=C[C@]12C	nt	nt	nt	nt	nt	7.5%[19.4 µM]
SMILES	Pol iota inh	PI5P4K alpha inh	WRN inhibitor	POLH inh	Pol beta inh	Pol kappa inh
O=C(O)COc1ccc(Br)cc1C(c1c(C(=O)O)[nH]c2ccccc12)c1c(C(=O)O)[nH]c2ccccc12	?	-7.9	-17.6%	89.1µM*	10.1%	?
COc1ccc(OC)c(C(Nc2ccccc2)P(=O)(OC(C)C)OC(C)C)c1 (stereo not given)	98.8%	12.7	-10.0%	?	9.8%	-2.3%
O=c1c2ccccc2nc(-c2ccccc2)n1-c1ccccc1	0.8%	0.6	-3.3%	1.7%	-2.4%	-3.0%
COc1cc(/C=C2/C(=O)NC(=O)N(c3ccc(C)cc3)C2=O)cc(OC)c1OC	68.9%	-11.2	?	-14.1%	-23.0%	-14.0%
CCN(CC)S(=O)(=O)c1ccc2c(c1)c(=O)c(C(=O)NCc1ccccc1OC)cn2C	?	nt	nt	-14.9%	-10.0%	-5.4%
COc1cc(/C=C2\C(=O)NC(=O)N(CCc3ccc(F)cc3)C2=O)ccc1O	?	-77.8*	?	-0.5%	0.4%	-20.3%
COc1cc(/C=C2\C(=O)NC(=O)N(c3ccccc3)C2=O)cc(OC)c1OC	6.5%	?	50.1µM*	6.5%	3.2%	-2.4%
CCc1nnc(NC(=O)CSc2ccc(-c3ccco3)nn2)s1	14.1%	-9.2	-1.2%	-20.4%	14.1µM*	1.0%
O=C(/C=C/c1c[nH]c2ccccc12)c1c(O)n(CCc2ccccc2)c(=O)[nH]c1=O	9.7%	-56.1*	-10.8%	-11.5%	2.6%	-10.7%
COC(=O)/C(C)=C\CC12OC(C)(C)C3CC(C=C4C(=O)c5c(OC)c6c(c(CC=C(C)C)c5OC431)OC(C)(CCC=C(C)C)C=C6)C2=O (stereo not given)	nt	nt	nt	nt	nt	-23.7%[60.1 µM]
N#Cc1c(/N=C/C2C(=O)NC(=S)NC2=O)sc2c1CCCC2	-1.9%	-55.4*	-29.6%	-3.0%	-4.0%	-15.0%
CCN(c1ccc(C)cc1C)S(=O)(=O)c1nnc(NC(=O)c2ccco2)s1	?	-26.1	-6.4%[57.1 µM]	79.4µM*	-25.2%	-25.9%
CN1C(=O)CCS(=O)(=O)[C@H]1c1ccc(Cl)cc1	nt	nt	nt	nt	nt	-5.7%[19.4 µM]
COc1ccc(/C=C2/C(=O)NC(=O)N(C3CCCCC3)C2=O)cc1CSc1ccccn1	nt	nt	nt	nt	0.1%	nt
O=C(Nc1ccccc1)c1ccccc1I	nt	nt	nt	nt	nt	-5.7%[12 µM]
CCCCC(=O)N/N=C/c1c(O)n(Cc2ccco2)c(=O)[nH]c1=O	?	?	-26.5%	?	?	-7.5%
O=c1ccc2cc(O[C@H]3OC(CO)C(O)C(O)C3O)c(O)cc2o1 (stereo not given in full)	nt	nt	nt	nt	nt	-10.5%[60.1 µM]
S=c1[nH]nc(-c2ccco2)n1Cc1ccccc1	21.2%	3.5	0.6%	-8.0%	31.6µM*	-1.4%
CCCCNC(=O)c1cc(-c2cccnc2)nc2ccc(S(=O)(=O)NCCCC)cc12	-15.7%	nt	nt	-22.9%	?	-5.8%[60.1 µM]

Source: PubChem
